Laboratory results reported in PubChem BioAssay AID430 (Sanford-Burnham Center for Chemical Genomics, 2006).
Among all 63,000 compounds or so, about 1,100 (1.7%) were called active. Cut-off read from the data, not from the text of the source: active = cytotoxicity above about 50%; inactive = the rest. What follows is part of a selection rich in actives, with near analogues and random picks from the rest. Entries with a potency or affinity are not part of this list.

Test: HPDE-C7 pancreatic duct cell viability loss – fluorescence, HTS (AID 430);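 note: cells exposed to compound for 48 hours before viability readout; 0% = vehicle and 100% = reference cytotoxic drug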
Conditions: HPDE-C7 pancreatic duct cells viability, at 10 µM, hits give high values

Row | Structure (SMILES) | cytotoxicity
1 | COC(=O)C(C)NS(=O)(=O)c1ccc(NC(C)=O)cc1 (configuration not stated) | -12.8% (inactive)
2 | Oc1ccccc1-c1nc(NCC2CCCO2)c2ccccc2n1 (configuration not stated) | 46.8% (inactive)
3 | COc1ccc(NC2c3ccccc3C(=O)N2Cc2ccco2)cc1OC (configuration not stated) | 17.8% (inactive)
4 | Cc1ccc(NC(=O)c2ccc(OC(=O)c3ccco3)cc2)cc1 | -5.6% (inactive)
5 | CCOC(=O)c1c(NC(C)=O)sc2c(O)cccc12 | 21.8% (inactive)
6 | CCCS(=O)(=O)N1CCC(C(=O)NCc2ccccc2Cl)CC1 | -9.6% (inactive)
7 | O=C(Nc1ccc(Nc2ccccc2)cc1)c1ccc(Br)o1 | 76.8% (active)
8 | CCOc1ccc(-n2cc(C(=O)N3CCN(C)CC3)c3cc(OC)c(OC)cc3c2=O)cc1 | -7.2% (inactive)
9 | Cn1c(N2CCN(c3ccccn3)CC2)nc2c1c(=O)n(Cc1ccccc1Cl)c(=O)n2C | -12.8% (inactive)
10 | Cn1c(=O)c2cc(S(=O)(=O)NCCC(=O)N3CC=C(c4ccccc4)CC3)ccc2n(C)c1=O | -11.2% (inactive)
11 | CC(=O)N1CCN(S(=O)(=O)c2ccc(C)cc2)C1C(C)C (configuration not stated) | 11% (inactive)
12 | Cc1cccc(N2CCN(C(=O)Cc3c(C(=O)O)[nH]c4ccc(Cl)cc34)CC2)c1C | 76.3% (active)
13 | CCOC(=O)N1CCN(C(=O)c2cn(C)c(=O)c3c2c2ccccc2n3C)CC1 | -11.5% (inactive)
14 | COc1ccc(CNc2nc3c(c(=O)n(Cc4ccc(Cl)cc4)c(=O)n3C)n2C)cc1 | 26.6% (inactive)
15 | Cc1ccc(S(=O)(=O)NCc2ccncc2)cc1 | 3.6% (inactive)
16 | NC1=NC2(CCCCC2)n2c(nc3ccccc32)N1 | 11.9% (inactive)
17 | O=C(c1cc2nc(-c3ccco3)cc(C(F)(F)F)n2n1)N1CCN(c2ccccc2)CC1 | -3% (inactive)
18 | Cc1csc(NC(=O)CSc2nc(C)nc3c2c(=O)n(C)c(=O)n3C)n1 | -1.2% (inactive)
19 | CCCCS(=O)CC(COc1ccc(Cl)cc1)OC(=O)c1ccccc1 (configuration not stated) | -8.9% (inactive)
20 | Fc1ccc(-c2cc3nc(-c4ccccc4)cc(N4CCN(CCN5CCOCC5)CC4)n3n2)cc1 | 53% (active)
21 | COCCCN(C(=O)Nc1ccccc1)C(C)c1ccncc1 (configuration not stated) | 4.9% (inactive)
22 | CCN1C(=O)c2cccc3c(S(=O)(=O)Nc4ncccc4C)ccc1c23 | 23.7% (inactive)
23 | CCS(=O)(=O)n1nc(-c2ccccc2)cc1N | 1% (inactive)
24 | COc1ccc(-c2oc3ncnc(NCCN4CCOCC4)c3c2-c2ccc(OC)cc2)cc1 | 3.3% (inactive)
25 | CCNC(=O)N1C(=O)C2(OCCO2)c2ccccc21 | -15.9% (inactive)
26 | CC1(C)C(c2cccs2)=NC(c2ccccc2)N1O (configuration not stated) | -25.9% (inactive)

Row | Structure (SMILES) | cytotoxicity
27 | COCCCNC(=O)CN(Cc1ccc(Cl)cc1)S(C)(=O)=O | -2.6% (inactive)
28 | CCOC(=O)CSc1nnc2n(Cc3ccccc3)c(=O)c3c4c(sc3n12)CCC4 | 22.6% (inactive)
29 | COc1ccc(-c2nnc3sc(-c4ccccn4)nn23)cc1 | -5.5% (inactive)
30 | O=C(O)CCc1ccc(-c2cccs2)n1NC(=O)c1ccc(Cl)cc1 | 0.6% (inactive)
31 | CC(=O)Nc1ccc(S(=O)(=O)N2CCCc3ccccc32)cc1 | 37.8% (inactive)
32 | CCOC(=O)N1CCN(c2c(-c3ccccc3)c3cc(Cl)ccc3[nH]c2=O)CC1 | 7.4% (inactive)
33 | CN1CCN(CC#CC2(O)CCCCC2)CC1 | -31.9% (inactive)
34 | CCCOC(=O)CSC1=C(C#N)C(c2ccccc2OCC)C(C#N)C(=O)N1 (configuration not stated) | 5.1% (inactive)
35 | COc1cccc(C2=CC(c3cccc(OC)c3OC)n3nnnc3N2)c1 (configuration not stated) | 71.4% (active)
36 | c1ccc(-c2nc(N3CCCCCC3)nc(-n3ccnc3)n2)cc1 | -19.9% (inactive)
37 | O=c1[nH]c2ccc(Cl)cc2c(-c2ccccc2)c1N1CCOCC1 | 0.9% (inactive)
38 | O=C(CSc1ncn(-c2ccccc2)n1)Nc1nc2ccccc2s1 | 9.1% (inactive)
39 | COc1ccc(CC(=O)Nc2ccc(-c3noc(-c4cccc(OC)c4)n3)cc2)cc1 | 1% (inactive)
40 | O=C1CCCC2=C1C(c1cccs1)n1nc(SCc3ccccc3F)nc1N2 (configuration not stated) | -11.2% (inactive)
41 | CCC(=O)N1CC23C=CC(CC2CC12CCCCC2)O3 (configuration not stated) | -6.8% (inactive)
42 | O=C(O)CCc1cc(I)c(Oc2ccc(O)c(I)c2)c(I)c1 | 92.3% (active)
43 | O=c1c2ccccc2nc(-c2ccccc2)n1CCCn1ccnc1 | -10.6% (inactive)
44 | COc1ccccc1NC(=O)c1nc[nH]c1C(=O)Nc1ccccc1OC | 17% (inactive)
45 | CCc1c(C)nc(Nc2nc(C)c3cc(OC)ccc3n2)[nH]c1=O | 56.1% (active)
46 | CCCOc1ccc(C(=O)NCc2cccnc2)cc1 | -13.2% (inactive)
47 | CCCCCCNC(=O)c1c(O)c2ccccc2[nH]c1=O | 4.2% (inactive)
48 | CCCCCCNS(=O)(=O)c1ccc(Cl)s1 | -26.3% (inactive)
49 | COC(=O)c1cccc(S(=O)(=O)N(Cc2ccco2)Cc2cc3ccc(OC)cc3[nH]c2=O)c1 | -2.3% (inactive)
50 | O=C(NC1CCCCCCC1)c1c(O)c2ccccc2[nH]c1=O | -13.7% (inactive)
51 | COc1cc(OC)cc(-c2nnc(SCC(=O)N3c4ccccc4Sc4ccccc43)o2)c1 | -10.6% (inactive)
52 | O=C(Cc1ccc(S(=O)(=O)N2CCOCC2)s1)Nc1ccc2c(c1)CCC2 | 3.3% (inactive)

Row | Structure (SMILES) | cytotoxicity
53 | COc1ccccc1-c1nnc(NC(=O)c2ccccc2F)o1 | 4.8% (inactive)
54 | Cc1cc(C)n(S(=O)(=O)Cc2ccccc2)n1 | -8.3% (inactive)
55 | Cc1ccc2cc3cc(C(=O)N4CCN(C(=O)c5ccco5)CC4)sc3nc2c1 | -0.9% (inactive)
56 | CCCCSc1nc2c(cnn2-c2ccc(F)cc2)c(=O)[nH]1 | -30.5% (inactive)
57 | CCOC(=O)Nc1ccc2c(c1)N(C(=O)CCN1CCOCC1)c1ccccc1S2 | -7.9% (inactive)
58 | Fc1ccc2[nH]c3c(N4CCN(C5CCCCC5)CC4)ncnc3c2c1 | 10.6% (inactive)
59 | O=C(Nc1nc2c(s1)COc1ccccc1-2)c1cccs1 | 9.6% (inactive)
60 | COC(=O)c1sc(NC(=O)COc2ccccc2OC)nc1C | -3% (inactive)
61 | Cc1noc(C)c1S(=O)(=O)Nc1ccc(C(=O)N2CCc3ccccc3C2)cc1 | -2.2% (inactive)
62 | CCOc1ccc(OCC)c(S(=O)(=O)N2CCCCC2C)c1 (configuration not stated) | -8.3% (inactive)
63 | COc1cccc(CC(NC(C)=O)C(=O)NC2CCN(c3nc(C)cc(C)c3C#N)CC2)c1 (configuration not stated) | 8.9% (inactive)
64 | COCCn1c(SCC(=O)OCc2ccccc2)nc2c1c(=O)[nH]c(=O)n2C | -3.3% (inactive)
65 | Cc1ccc2c(c1)-c1c(ssc1=S)C(C)(C)N2C(=O)CSc1nncn1C | -1.2% (inactive)
66 | Cc1cc(-c2nnc3sc(C4CCCCC4)nn23)n[nH]1 | 4.3% (inactive)
67 | Cc1ccc2[nH]c(=O)c(CNC(C)(C)C)cc2c1 | 1.4% (inactive)
68 | CCN(CC)c1ccc(C2Nc3cccc4cccc(c34)N2)c(O)c1 | 30.4% (inactive)
69 | COC(=O)CC(=O)CSc1nc2c(cc1C#N)CCCCC2 | 10.3% (inactive)
70 | O=C(Cc1ccccc1)N1CCC(C(=O)N2CCN(c3ccc(F)cc3)CC2)CC1 | -6.7% (inactive)
71 | CC1CCN(CCCNC(=O)C2CCN(S(=O)(=O)N3CCCCC3)CC2)CC1 | -11.8% (inactive)
72 | O=C(O)c1cccc(S(=O)(=O)Nc2ccc3oc(=O)sc3c2)c1 | 1.3% (inactive)
73 | O=C(COc1ccc(S(=O)(=O)NC2CCCCC2)cc1Cl)NCC1CCCO1 (configuration not stated) | -2.7% (inactive)
74 | N#Cc1ccc(CSc2nnc(-c3cnccn3)o2)cc1 | -3% (inactive)
75 | Cc1ccccc1Cn1cc(NC(=O)c2noc3c2CC(C(C)(C)C)CC3)cn1 (configuration not stated) | 25.7% (inactive)
76 | Cc1cc2cc(CN(Cc3ccco3)C(=O)C3CCCCC3)c(=O)[nH]c2cc1C | -2% (inactive)
77 | CC(=O)c1cccc(S(=O)(=O)NCC(c2ccco2)N2CCCCC2)c1 (configuration not stated) | 1% (inactive)
78 | CCCCCCc1cc2cc(-c3nnc(-c4ccccc4O)o3)c(=O)oc2cc1O | 62.7% (active)

Row | Structure (SMILES) | cytotoxicity
79 | COc1cc2c(C#N)c(N3CCCCC3)nc(N)c2c(N)n1 | 44.8% (inactive)
80 | O=C(CSc1nnc(-c2ccco2)o1)NC1CC2CCC1C2 (configuration not stated) | -3.3% (inactive)
81 | Cc1nc(NC(=O)C2CC2)sc1C(=O)N1CCCCC1 | 11.8% (inactive)
82 | Cc1cc(C(=O)NCCCN2CCN(C3CCCCC3)CC2)n(-c2ccccc2)n1 | 1.4% (inactive)
83 | Cc1cc(O)ccc1Nc1nc(-c2sc(N)nc2C)cs1 | 1.6% (inactive)
84 | Cc1cc(C(=O)NCc2ccccc2)c(=O)[nH]c1C | -2.3% (inactive)
85 | CCCCOc1ccc(C(=O)Nc2ccncc2)cc1 | 7.8% (inactive)
86 | CCCCn1c(NC(=O)c2ccccc2)c(C#N)c2nc3ccccc3nc21 | 101% (active)
87 | CCOc1ccccc1NC(=O)Cn1nnc(C(=O)Nc2ccccc2Cl)c1N | 8.3% (inactive)
88 | COc1cc(C(=O)Oc2c(CN3CCOCC3)cc(Cl)c3cccnc23)cc(OC)c1OC | 29% (inactive)
89 | Cc1cc(-c2cc(-c3ccc(Cl)cc3)nc(N)c2C#N)co1 | 77.8% (active)
90 | O=C(O)c1cc(C(=O)O)c(-c2ccccc2)c(C(=O)O)c1 | -22.6% (inactive)
91 | COc1ccccc1-c1nnc(NC(=O)c2ccc(S(=O)(=O)N(C)Cc3ccccc3)cc2)o1 | 55.9% (active)
92 | O=S(=O)(Nc1ccc2c(c1)OCCO2)c1cccc2cccnc12 | -0.7% (inactive)
93 | O=C(CCc1nc2ccccc2[nH]1)Nc1ccc2c(c1)OCO2 | 5.9% (inactive)
94 | Cn1c(OCc2cccnc2)nc2c1c(=O)n(Cc1ccccc1)c(=O)n2C | 25% (inactive)
95 | CC1(C)CC(=O)c2sc(NC(=O)CN3C(=O)CCC3=O)nc2C1 | -5.4% (inactive)
96 | Cc1cc(NC(=O)c2cc(-c3ccncc3)nc3c(C)cccc23)no1 | 64.9% (active)
97 | Cc1ccc(-c2nnn(CC(=O)N(c3ccccc3)C(C(=O)NC3CCCC3)c3ccco3)n2)o1 (configuration not stated) | -1% (inactive)
98 | CCN(CC)CCN1C(=O)C(=O)/C(=C(/O)c2cnn(-c3ccccc3)c2C)C1c1cccnc1 (configuration not stated) | 0.2% (inactive)
99 | CN(Cc1ccccc1)Cc1nc2c(c(=O)n(C)c(=O)n2C)n1Cc1ccc(F)cc1 | -29.4% (inactive)
100 | NS(=O)(=O)c1ccc(Nc2nc(-c3ccc(O)cc3)cs2)cc1 | -1.2% (inactive)
101 | Cc1c(C(=O)Nn2cnnc2)oc2ccccc12 | -26.6% (inactive)
102 | COc1cccc(C(=O)Nc2ccc(-c3nc4ccccc4o3)c(O)c2)c1 | 15.3% (inactive)
